Assay [1] in a line: qHTS assay to identify small molecule agonists of the hypoxia (HIF-1) signaling pathway - cell viability counter screen (AID 1224844; calls by dose curve; note: nearly all actives have a fitted effect of over 50% in size; note: potency is the fitted concentration of half-maximal effect). The method, boiled down: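 Luminescent ATP content (CellTiter-Glo, 30 min, room temperature) served as the viability measure in HRE-bla ME-180 cells exposed to compounds for 17 hrs in low-serum medium (0.5% dialyzed FBS).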
On the technique in general: In qHTS, concentration-response curves come from the screen itself.

The nature of assay [2]: qHTS assay to identify small molecule agonists of the hypoxia (HIF-1) signaling pathway (AID 1224846; active = well fitted activation curve with a large enough effect in the signal ratio in the repeat runs, not every such curve was filed as active; the % refers to the signal ratio). The method, boiled down:
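Measured by blue/green FRET after loading CCF4-AM: beta-lactamase expressed from a hypoxia response element in ME-180 cells. Test agents were delivered in DMSO and left 17 hrs; cells had been plated 5 hrs earlier in low-serum (0.5% dialyzed FBS) medium.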

The nature of assay [3]: qHTS assay to identify small molecule agonists of H2AX - cell viability counter screen (AID 1224847; calls by dose curve; note: nearly all actives have a fitted effect of over 30% in size; note: potency is the fitted concentration of half-maximal effect). In short, it runs like this: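 CHO-K1 wt, 1000 cells/well, o/n 37C; cpds 15 conc, 3 h 37C, 0.76% DMSO; CellTiter-Glo, 30 min RT, luminescence.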
Assay [4] in a line: qHTS assay to identify small molecule antagonists of the estrogen related receptor (ERR) signaling pathway from Tox21 library (AID 1224848). Note: nearly all actives have a fitted effect of over 50% in size. The method, boiled down: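 Antagonist-mode screen of the Tox21 10K library in an NTP-provided ERR reporter cell line; 18 h compound exposure at 37 C, luminescence measured with ONE-Glo.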
Assay [5] in a line: qHTS assay to identify small molecule agonists of the estrogen related receptor (ERR) signaling pathway from Tox21 library (AID 1224849; calls by dose curve; note: nearly all actives have a fitted effect of over 15% in size). The following applies: ERR reporter cell line, ONE-Glo luciferase, 18 h; at 92.4 µM (top of the series) unless noted. The method, boiled down: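 We plated ERR reporter cells, waited 6 h, added compounds in DMSO by pin tool and incubated them 18 h at 37 C. ONE-Glo was then added and luminescence read after 30 min.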

Assay [6] is described as follows: qHTS RealTime-Glo MT Cell Viability Assay in HepG2 cells - 24 hour (AID 1224867). Note: nearly all actives have a fitted effect of over 50% in size. The method, boiled down: (§1)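 HepG2 cells were seeded at 600 cells/well together with NanoLuc luciferase and a cell-permeant prosubstrate, preincubated 5 h at 37 C/5% CO2, then pin-dosed with compounds in DMSO. Nonlytic luminescence from viable cells was read at each time point.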
Assay [7] is described as follows: qHTS RealTime-Glo MT Cell Viability Assay in HEK293 cells - 32 hour (AID 1224868). Note: nearly all actives have a fitted effect of over 50% in size. Note: potency is the fitted concentration of half-maximal effect. The method, boiled down:
(§2)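 HEK293 cells were seeded at 600 cells/well together with NanoLuc luciferase and cell-permeant prosubstrate, preincubated 5 h at 37 C/5% CO2, then given compound in DMSO by pintool. Luminescence from viable-cell prosubstrate reduction was read repeatedly over 40 h.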

A short description of assay [8]: A CellTox Green Cytotoxicity Assay to monitor cytotoxicity in HEK293 cells - 0 hour (AID 1224869). Note: nearly all actives have a fitted effect of over 50% in size. In short, it runs like this:
(§3)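 Each value comes from one timepoint of a single continuous run in which HEK293 cells with CellTox Green were exposed to compound for up to 40 h at 37 C, dye fluorescence rising with cell death.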

Assay [9] in a line: qHTS RealTime-Glo MT Cell Viability Assay in HepG2 cells - 40 hour (AID 1224870). Note: nearly all actives have a fitted effect of over 50% in size. The method, boiled down: (§4)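 Real-time viability: cells seeded at 600 per well together with NanoLuc and cell-permeant prosubstrate, compounds added after 5 h incubation. Luminescence tracked at 0, 8, 16, 24, 32 and 40 h of exposure.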
The nature of assay [10]: A CellTox Green Cytotoxicity Assay to monitor cytotoxicity in HEK293 cells - 40 hour (AID 1224871). Note: nearly all actives have a fitted effect of over 45% in size. In short, it runs like this: as §3
Assay [11] can be described thus: qHTS RealTime-Glo MT Cell Viability Assay in HEK293 cells - 16 hour (AID 1224872). Note: nearly all actives have a fitted effect of over 50% in size. Note: potency is the fitted concentration of half-maximal effect. The method, boiled down: as §2
A short description of assay [12]: qHTS RealTime-Glo MT Cell Viability Assay in HepG2 cells - 8 hour (AID 1224873). Note: nearly all actives have a fitted effect of over 55% in size. The method, boiled down:
as §4

Assay [13] in a line: A CellTox Green Cytotoxicity Assay to monitor cytotoxicity in HEK293 cells - 24 hour (AID 1224875). Note: nearly all actives have a fitted effect of over 45% in size. The method, boiled down:
as §3

A short description of assay [14]: A CellTox Green Cytotoxicity Assay to monitor cytotoxicity in HepG2 cells - 16 hour (AID 1224876). Note: nearly all actives have a fitted effect of over 45% in size. The method, boiled down: (§5)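 Continuous culture of HepG2 cells with a membrane-impermeant DNA dye; rising fluorescence marks dead cells. Compound exposure lasted up to 40 h at 37 C, with reads every 8 h from 0 h.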
Assay [15] in a line: qHTS RealTime-Glo MT Cell Viability Assay in HepG2 cells - 32 hour (AID 1224877). Note: nearly all actives have a fitted effect of over 55% in size. The method, boiled down:
as §1

Assay [16] in a line: A CellTox Green Cytotoxicity Assay to monitor cytotoxicity in HepG2 cells - 24 hour (AID 1224878). Note: nearly all actives have a fitted effect of over 45% in size. In short, it runs like this:
as §5

Assay [17] in a line: A CellTox Green Cytotoxicity Assay to monitor cytotoxicity in HepG2 cells - 40 hour (AID 1224879). Note: nearly all actives have a fitted effect of over 40% in size. In short, it runs like this: as §5
Assay [18] can be described thus: qHTS RealTime-Glo MT Cell Viability Assay in HEK293 cells - 0 hour (AID 1224880). The method, boiled down:
(§6)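 qHTS format; HEK293 cells with NanoLuc/prosubstrate reagent, 37 C/5% CO2 for 5 h pre-dosing; compounds 23 nL in DMSO; luminescence at each time point reflects viable cells.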

The nature of assay [19]: qHTS RealTime-Glo MT Cell Viability Assay in HEK293 cells - 40 hour (AID 1224874). Note: nearly all actives have a fitted effect of over 50% in size. Note: potency is the fitted concentration of half-maximal effect. The following applies: RealTime-Glo luminescence; max response: stronger effect = lower value. In short, it runs like this: as §6

The record followed here is PubChem BioAssay (Tox21).

Values joined by “and” are separate entries in the source; they are usually repeats but may differ in a detail not shown here. Equal entries are not always repeated. Records with an inconclusive call do not appear. Some structures have more than one record in an assay (separate samples or runs), and their calls can disagree. Active and inactive are the calls of the source. Unless noted, calls come from the whole dose curve; as a rule, active = well fitted curve in the direction sought with a large enough effect in the repeat runs; inconclusive = weak or mixed curves; inactive = no such curve, though single readings can be large; an effect the other way counts as inactive or inconclusive.
% is set by controls: 0 for no effect and ±100 for the full control effect.

As for `CC(C)C(=O)Cl`, the Potency result in assay [1], in assay [3], in [4], in assay [6], in assay [7] and in assay [8] was “inactive” in each case. The Potency result in [9], in assay [10], in [11], in [12], in assay [13] and in assay [14] was “inactive” each time. For the same compound, the Potency result in assay [15], in assay [16], in [17] and in assay [18] was “inactive” throughout. Besides, the result in [2] was inactive. The activity change, positive = activation in [5] was -0.166% (inactive).
As for `CCN(CC)c1c([N+](=O)[O-])cc(C(F)(F)F)c(N)c1[N+](=O)[O-]`, the Potency entry in [1], in [8], in assay [9], in assay [13] and in assay [18] was “inactive” in each case. Further, in assay [2], the compound was called inactive. In addition, the Potency in [3] was 113 µM (active); in [7], 19.5 µM (active); in [11] it was 12.3 µM (active); in assay [19], 21.9 µM (active).
In the case of `N#CNC#N`, the Potency entry in assay [1], in assay [3], in [6], in assay [7], in [8] and in assay [9] was “inactive” throughout. In addition, the Potency result in [10], in assay [11], in assay [12], in assay [13], in [14] and in assay [15] was “inactive” throughout. Besides, the Potency entry in assay [16], in assay [17] and in [18] was “inactive” each time. In addition, the compound was called inactive in [2]. Also, the max response in [19] is 1.5% (inactive).
On to `N#CCc1ccc(Cl)cc1`, for which the Potency result in assay [1], in assay [3], in [4], in assay [7], in [8] and in assay [9] was “inactive” in each case. The Potency entry in assay [11], in [13], in [14], in assay [15], in assay [16] and in assay [17] was “inactive” throughout. Also, the Potency entry in assay [18] is “inactive”. For the same compound, the compound was called inactive in [2]. The activity change, positive = activation in assay [5] was 1.98% (inactive). The max response in assay [19] is 1.31% (inactive).
In the case of `C[C@H]1O[C@@H](O[C@H]2[C@@H](O)C[C@H](O[C@H]3[C@@H](O)C[C@H](O[C@H]4CC[C@@]5(C)[C@H](CC[C@@H]6[C@@H]5CC[C@]5(C)[C@@H](C7=CC(=O)OC7)CC[C@]65O)C4)O[C@@H]3C)O[C@@H]2C)C[C@H](O)[C@@H]1O`, the Potency in [1] was 98.3 nM (active) and 190 nM (active); in [7], 31.1 nM (active) and 95.2 nM (active); in [11], 0.0952 µM (active); in assay [19] it was 31.1 nM (active) and 95.2 nM (active). Further, the compound was called inactive in assay [2]. Further, the Potency entry in [3], in assay [4], in [6], in assay [8], in assay [9] and in [13] was “inactive” in each case. For the same compound, the Potency entry in assay [14], in assay [15], in [16], in assay [17] and in assay [18] was “inactive” in each case. Also, in [5], the activity change, positive = activation is -72.7% [at 42.5 µM] (inactive) and -65% [at 42.5 µM] (active).
With `Cc1cc(Cl)ccc1O[C@H](C)C(=O)O`, the Potency entry in assay [1], in [3], in [6], in assay [7], in [10] and in assay [11] was “inactive” throughout. The Potency entry in assay [12], in assay [13], in [14], in assay [15], in [16] and in assay [17] was “inactive” throughout. In [18], the Potency entry is “inactive”. In addition, in assay [2], the result was inactive. Further, the max response in [19] was -1.32% (inactive).
`O=C(CBr)c1ccc(O)cc1`: the Potency entry in assay [1], in assay [3], in [6], in [8], in [9] and in assay [10] was “inactive” in each case. Besides, the Potency result in [12], in assay [13], in assay [14], in assay [15], in assay [16] and in [18] was “inactive” throughout. For the same compound, in [2], the outcome was inactive. The activity change, positive = activation in [5] was -26% (inactive). In addition, in [19], the max response is 22.3% (inactive).
